CHO-K1 Ca ag: M1 agonist counterscreen hit in parental CHO-K1 cells. Fluo-8 calcium fluorescence; scaled to maximal ATP response, vehicle zero. activation, % at 3 µM. 360,000 tested, 0.48% active; in the data active = activation above about 15%;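 note: untransfected CHO-K1 host cells lacking M1 receptor as counterscreen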
CHO-K1 Ca PAM: counter-screen for M1 PAMs: effect in parental CHO-K1 cells | activation, % at 3 µM | 360,000 tested, 0.02% active | ATP EC20, Fluo-8 calcium fluorescence; 0% at ATP EC20, 100% at ATP max | AID 602247;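 active = activation above the run cutoff, the mean activation of all test compounds plus 3 SD, cut at about 40% in these data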;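 note: peak over basal fluorescence ratio in a 140 s read after ATP addition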
M1 ag: agonists of human M1 muscarinic receptor. CHO-K1 hM1, Fluo-8 calcium fluorescence, agonist mode; 0% DMSO, 100% acetylcholine EC100. activation, % at 3 µM. 360,000 tested, 0.33% active;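 active = activation above the run's mean compound activation plus 3 SD, cut at about 16% in these data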;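 note: peak over basal fluorescence ratio within a 140 s kinetic read after compound addition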
Target sequence (P11229 whole entry, looked up): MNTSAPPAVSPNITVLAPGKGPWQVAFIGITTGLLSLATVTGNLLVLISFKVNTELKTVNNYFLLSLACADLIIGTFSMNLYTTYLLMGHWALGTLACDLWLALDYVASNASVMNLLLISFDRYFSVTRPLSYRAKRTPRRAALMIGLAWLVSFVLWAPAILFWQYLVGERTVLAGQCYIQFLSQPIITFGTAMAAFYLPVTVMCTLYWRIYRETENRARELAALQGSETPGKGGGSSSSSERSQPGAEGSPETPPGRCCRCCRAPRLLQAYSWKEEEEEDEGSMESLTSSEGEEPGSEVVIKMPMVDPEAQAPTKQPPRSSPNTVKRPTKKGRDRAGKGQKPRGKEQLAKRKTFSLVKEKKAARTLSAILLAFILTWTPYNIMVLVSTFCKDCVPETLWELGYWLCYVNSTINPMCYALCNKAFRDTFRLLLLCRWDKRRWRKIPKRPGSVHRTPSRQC
M1 PAM: potentiates human M1 receptor response to acetylcholine; 360,000 tested, 0.088% active; AID 588819; P11229; activation, % at 3 µM; CHO-K1 hM1, Fluo-8 calcium fluorescence, ACh EC20; 0% = ACh EC20, 100% = maximal ACh; in the data active = activation above about 19%, passing the limit was not always enough
CHO-K1 Ca antag: counter-screen for M1 antagonists: effect in parental CHO-K1 cells. ATP-induced calcium, Fluo-8 fluorescence. inhibition, % at 3 µM. 360,000 tested, 0.6% active. AID 602250;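 active = inhibition above a per-plate cutoff, the plate's mean sample inhibition plus 3 SD, cut at about 24% in these data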;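 note: 0% = DMSO plus EC80 ATP and 100% = DMSO alone without ATP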
CHRM1 antagonist: blocks human M1 muscarinic receptor; P11229; 360,000 tested, 1.3% active; CHO-K1 hM1, Fluo-8 calcium fluorescence, ACh EC80 antagonist; inhibition, % at 3 µM;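 active = percent inhibition above its own plate's cutoff, namely the mean of that plate's compound wells plus 3 SD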;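 note: peak over basal fluorescence ratio during 140 s after agonist addition; 0% = ACh EC80 plus DMSO and 100% = DMSO alone without agonist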
* hit, by the source's call. The list is not random: actives were taken first. Their share in the collection is about 2.3%.

SMILES | CHO-K1 Ca ag | CHO-K1 Ca PAM | M1 ag | M1 PAM | CHO-K1 Ca antag | CHRM1 antagonist
Cn1c(=O)c2[nH]c(SCc3cccnc3)nc2n(C)c1=S | 2 | 17 | 2 | 11 | -6 | -6
CC(Nc1nc(-c2cccnc2)nc2ccccc12)c1ccccc1 (stereo unspecified) | 17* | 13 | -5 | -4 | 7 | -6
COC(=O)C(Cc1ccc(OC(=O)c2ccc(C(F)(F)F)cc2)cc1)N1Cc2ccccc2C1=O (stereo unspecified) | 10 | 1 | -1 | -23 | 25* | 36*
O=C(COc1ccccc1C(=O)O)Nc1nc2ccc([N+](=O)[O-])cc2s1 | 13 | 4 | 4 | -10 | 11 | 26*
Cc1cc(NC(=O)CS(=O)(=O)c2cn(Cc3cccc(Cl)c3)c3ccccc23)no1 | 1 | -6 | 26* | 9 | 10 | 17
COc1ccc(NS(=O)(=O)c2cc3c(cc2C)N(C)CCO3)cc1 | 7 | -5 | 1 | -14 | 9 | 32*
CC12CNCC(C)(CN(C(c3ccccc3)c3ccccc3)C1)C2 | 0 | -5 | -6 | -22 | 15 | 59*
O=C(N1CCC(n2nc(-c3ccccc3)oc2=O)CC1)C1(c2ccccc2)CC1 | 1 | 1 | -2 | 8 | -12 | -9
COc1ccccc1C(=O)NNC(=S)NC(=O)c1sc2ccccc2c1Cl | 12 | 16 | 22* | -5 | -3 | 0
COc1ccc(NC(=O)CN(C)CC(=O)Nc2sc3c(c2C#N)CCC3)cc1 | 0 | -13 | 1 | -5 | 21 | 34*
CCN(CC)CCNC(=O)C12CC3CC(CC(C3)C1)C2 | 0 | 14 | -6 | -5 | -2 | 9
Cc1cc(N2CCCCCC2)nc(-c2ccccc2O)n1 | 0 | 9 | -5 | -9 | -8 | 11
CCc1ccc(OCc2nnc(SCCN3CCOCC3)n2CC)cc1 | 0 | 1 | -6 | -23 | 3 | 63*
FC(F)(F)c1cccc(N2CCN(C(=S)NC3CCCC3)CC2)c1 | 3 | 3 | -3 | -12 | 2 | 33*
O=C(O)c1cnn(-c2ccccc2)c1-c1ccccc1 | 0 | 15 | -1 | 0 | -5 | -8
CCN1/C(=C/c2ccc3cc(C)ccc3[n+]2CC)Sc2cc(C)ccc21 | 22* | -15 | 26* | -18 | 43* | 67*
CS(=O)(=O)Cc1ccc(C(=O)NCC2(N3CCCCC3)CCCCC2)cc1 | 0 | 22 | -11 | 9 | -9 | -15
CCc1cc(C(=O)Nc2cc(S(=O)(=O)N(CC)CC)ccc2N2CCN(C)CC2)sc1C | 0 | -12 | -7 | 2 | -6 | -3
COC(=O)c1ccc(CN2CCN(CC(C)C)C(CCO)C2)cc1 (stereo unspecified) | 1 | 25 | -8 | -17 | -11 | 35*
O=C(COC(=O)C1CCN(S(=O)(=O)c2ccc3c(c2)OCCO3)CC1)Nc1cc(C(F)(F)F)ccc1Cl | 2 | 17 | -11 | 5 | -5 | 1
c1ccc(OCCNc2ccn3nc(-c4ccco4)cc3n2)cc1 | 2 | 17 | 0 | 5 | 0 | -11
C=CCn1c(=O)c2c(nc(-n3nc(C)cc3C)n2C)n(C)c1=O | 0 | 5 | -2 | 10 | -11 | -26
O=[N+]([O-])c1ccc(Oc2ccc(S(=O)(=O)Nc3ccccc3)cc2)cc1 | 19* | -6 | 19* | -17 | 29* | 42*
Cc1cc(C(=O)NCC(c2cccs2)N2CCOCC2)ccc1[N+](=O)[O-] (stereo unspecified) | 1 | 3 | -3 | 6 | -5 | -15
Cc1cc(C)nc(/N=C(\N)Nc2ccc(OCc3ccccc3)cc2)n1 | 91* | -12 | 70* | -41 | 89* | 89*
SMILES | CHO-K1 Ca ag | CHO-K1 Ca PAM | M1 ag | M1 PAM | CHO-K1 Ca antag | CHRM1 antagonist
O=C1CN(C(=O)CSc2nc(-c3ccc(Cl)cc3)cs2)c2ccccc2N1 | 3 | 7 | -3 | 7 | -8 | -10
CC1(C)C(=O)Nc2ccccc2N1C(=O)COC(=O)CNS(=O)(=O)c1ccc(F)c(F)c1F | -1 | -22 | -5 | -4 | 24* | 4
Cc1ccn(CCC(=O)N2CCCC(N3CCN(c4ccccc4C)CC3)C2)n1 (stereo unspecified) | 0 | 5 | 49* | -25 | -3 | 1
CC(=O)c1ccccc1OCCOc1ccccc1C(C)=O | 2 | 7 | -7 | -27 | -5 | 39*
CN(C)c1ccc(C(C(=O)NCC2CCCO2)N(Cc2ccccc2)C(=O)c2snc(C(N)=O)c2N)cc1 (stereo unspecified) | 7 | 8 | 0 | -12 | 0 | 26*
NS(=O)(=O)c1ccc(CCNC(=O)c2ccccc2Cc2ccccc2)cc1 | 2 | 3 | -1 | 7 | -6 | -6
CCOC(=O)C1=C(COC(=O)/C=C/c2ccccc2Cl)NC(=O)NC1C (stereo unspecified) | 3 | -3 | 0 | -4 | 0 | 9
CCOC(=O)/C(C#N)=C/C=C1\C=Cc2ccccc2N1CC | 3 | 8 | -11 | 6 | -11 | 0
Cc1cc(C)c2c(CN3CCN(Cc4ccccc4)CC3)cc(=O)oc2c1 | 17* | -4 | -1 | -20 | -2 | 28
O=C(O)CSc1ccc2ccccc2n1 | 0 | 7 | -2 | -13 | -6 | 12
O=C(Cn1cc(F)c(=O)[nH]c1=O)c1ccco1 | 0 | 4 | -1 | 1 | -14 | -8
COc1ccc2c(c1)OC[C@H]1[C@H]2N2C(=O)c3cc(Cl)ccc3NC(=O)[C@@]2(C)[C@H]1c1ccccc1 | 1 | 19 | -8 | -16 | -15 | 25
CCOC(=O)C(Cc1ccc(NC(=O)/C(=C/c2ccc(OC(C)=O)cc2)NC(C)=O)cc1)N1C(=O)c2ccccc2C1=O (stereo unspecified) | 4 | 7 | -2 | -7 | 8 | 27*
CC1CCCN(C/C=C/c2ccccc2[N+](=O)[O-])C1 (stereo unspecified) | 1 | 8 | -15 | -5 | -19 | 6
CC1(C)CC2CC(C)(CN2C(=S)Nc2ccccc2)C1 (stereo unspecified) | 16* | 22 | -5 | 8 | -12 | -5
CCN(CC)CCCn1c2c(c(SCC(=O)Nc3cc(OC)cc(OC)c3)nc1=O)CCC2 | 3 | -20 | -8 | -16 | -1 | 29*
CCCN(CC1CC1)C(=O)COC(=O)c1ccc(CNS(=O)(=O)c2ccc(F)c(Cl)c2)cc1 | 4 | 12 | -6 | -17 | -2 | 2
Cc1ccc(OCC(=O)c2cc(C)n(Cc3cccs3)c2C)c([N+](=O)[O-])n1 | 7 | -11 | -2 | -11 | 28* | 20
Cc1cc(OCCCn2ccnc2)cc(C(C)C)c1 | 4 | 4 | -7 | -15 | -2 | 26
Cc1cc(N2CCN(c3ccccc3)CC2)n2ncnc2n1 | 2 | 13 | -2 | 9 | -8 | -6
CCn1ccnc1CNC(=O)c1ccc2oc(CCCc3ccccc3)nc2c1 | 6 | 20 | -4 | -21 | -2 | 33*
CCCCn1c(=O)c(CCC(=O)OCC(=O)Nc2ccc(F)c(Cl)c2)nc2ccccc21 | -1 | -4 | -3 | -6 | 9 | 9
COCCN1CC(CNC(=O)c2cc(COc3ccccc3SC)on2)CC1=O (stereo unspecified) | 0 | -8 | -4 | 3 | -4 | -8

Screens: PubChem BioAssay, The Scripps Research Institute Molecular Screening Center
